The record followed here is PubChem BioAssay (NCATS).

Molecules are shown by their SMILES. Results filed as inconclusive are left out. Values without a mark were called inactive. The source made the active and inactive calls. Unless noted, calls come from the whole dose curve.

Assay [1] is described as follows: qHTS for Inhibitors of the Functional Ribonucleoprotein Complex (vRNP) of Lassa (LASV) Arenavirus: LASV Primary Screen - GLuc reporter signal (AID 1347082; calls by dose curve; tested in HEK293 reporter line; note: nearly all actives have a fitted effect of over 60% in size; for activity change, negative = inhibition: series mostly up to about 57 µM). A general note: qHTS replaces the single test concentration by a dilution series.
Assay [2] is described as follows: qHTS for Inhibitors of the Functional Ribonucleoprotein Complex (vRNP) of Lassa (LASV) Arenavirus: Viability assay - alamar blue signal for LASV Primary Screen (AID 1347083; calls by dose curve; tested in HEK293 reporter line; note: nearly all actives have a fitted effect of over 80% in size; for activity change, negative = reduced viability: series mostly up to about 57 µM).
Assay [3] in a line: qHTS for Inhibitors of the Functional Ribonucleoprotein Complex (vRNP) of Lymphocytic Choriomeningitis Arenaviruses (LCMV): Viability assay - alamar blue signal for LCMV Primary Screen (AID 1347085; calls by dose curve; tested in HEK293 reporter line; note: nearly all actives have a fitted effect of over 80% in size; for activity change, negative = lower viability: series mostly up to about 57 µM).
The target in assay [4] is Nucleoprotein (Lymphocytic choriomeningitis virus (strain Armstrong)) (UniProt P09992). As to the kind of experiment: qHTS for Inhibitors of the Functional Ribonucleoprotein Complex (vRNP) of Lymphocytic Choriomeningitis Arenaviruses (LCMV): LCMV Primary Screen - GLuc reporter signal (AID 1347086). For activity change, negative = inhibition: series mostly up to about 57 µM. Note: nearly all actives have a fitted effect of over 70% in size.
Chain of Nucleoprotein (Lymphocytic choriomeningitis virus (strain Armstrong)) (P09992 whole entry, looked up): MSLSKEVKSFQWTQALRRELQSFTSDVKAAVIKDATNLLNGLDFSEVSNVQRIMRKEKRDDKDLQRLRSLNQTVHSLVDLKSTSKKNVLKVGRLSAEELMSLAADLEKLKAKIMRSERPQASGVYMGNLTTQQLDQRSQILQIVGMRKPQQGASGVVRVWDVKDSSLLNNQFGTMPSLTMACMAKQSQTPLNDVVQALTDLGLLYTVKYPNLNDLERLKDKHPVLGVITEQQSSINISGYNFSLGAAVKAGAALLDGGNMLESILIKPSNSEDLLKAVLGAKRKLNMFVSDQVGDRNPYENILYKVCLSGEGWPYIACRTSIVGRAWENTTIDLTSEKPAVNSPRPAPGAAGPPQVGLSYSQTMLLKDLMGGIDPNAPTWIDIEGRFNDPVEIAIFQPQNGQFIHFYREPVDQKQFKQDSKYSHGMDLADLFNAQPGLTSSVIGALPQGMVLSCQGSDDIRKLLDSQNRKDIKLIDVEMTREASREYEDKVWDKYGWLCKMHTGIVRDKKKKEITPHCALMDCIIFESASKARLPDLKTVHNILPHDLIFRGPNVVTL
% is set by controls: 0 for no effect and ±100 for the full control effect; potency is the fitted concentration of half-maximal effect.

In the case of `O=C1OC2(c3ccccc31)c1cc(Br)c(O)c(Br)c1Oc1c2cc(Br)c(O)c1Br`, the Potency entry in assay [1], in assay [2], in assay [3] and in assay [4] was “inactive” each time.
As to `CCCCCCCC(=O)OCC(COC(=O)CCCCCCC)OC(=O)CCCCCCC`, the Potency result in assay [1], in assay [2], in assay [3] and in assay [4] was “inactive” in each case.
Take `Nc1ccc(C(=O)OCC(O)CO)cc1` (stereo not drawn): the Potency result in assay [1], in assay [2], in assay [3] and in assay [4] was “inactive” in each case.
`CN/C(=C\[N+](=O)[O-])NCCSCc1csc(CN(C)C)n1`: the Potency entry in assay [1], in assay [2], in assay [3] and in assay [4] was “inactive” in each case.
`CCCCCCCCCCCCCCCC(=O)NCCO`: the Potency result in assay [1], in assay [2], in assay [3] and in assay [4] was “inactive” each time.
As to `CCCC(CCC)(C(=O)OCC)C(=O)OCC`, the Potency result in assay [1], in assay [2], in assay [3] and in assay [4] was “inactive” throughout.
`Clc1ccc2c(c1)Nc1ccccc1S2`: the Potency result in assay [1], in assay [2], in assay [3] and in assay [4] was “inactive” throughout.
Take `C=CCn1c(=O)n([C@@H]2O[C@H](CO)[C@@H](O)[C@H]2O)c2nc(N)[nH]c(=O)c21`: the Potency result in assay [1], in assay [2], in assay [3] and in assay [4] was “inactive” in each case.
With `CCN1CCN(C(=O)N[C@@H](C(=O)N[C@@H]2C(=O)N3[C@@H]2SC(C)(C)[C@H]3C(=O)O)c2ccccc2)C(=O)C1=O`, the Potency result in assay [1], in assay [2], in assay [3] and in assay [4] was “inactive” each time.
Regarding `O=C(O)CCCCCCCC(=O)O`, the Potency result in assay [1], in assay [2], in assay [3] and in assay [4] was “inactive” throughout.
In the case of `NC(=O)NS(=O)(=O)c1ccc(Cl)cc1`, the Potency result in assay [1], in assay [2], in assay [3] and in assay [4] was “inactive” each time.
Take `CN(C)CCOC(=O)COc1ccc(Cl)cc1`: the Potency entry in assay [1], in assay [2], in assay [3] and in assay [4] was “inactive” throughout.
As for `Cc1cc(NS(=O)(=O)c2ccc(N)cc2)no1`, the Potency result in assay [1], in assay [2], in assay [3] and in assay [4] was “inactive” throughout.
Regarding `Cc1cc(=O)c2c(O)c3c(O)cc(=O)c4c3c3c(cc(O)c1c23)C(C)(C)C=4O`, the Potency entry in assay [1], in assay [2], in assay [3] and in assay [4] was “inactive” each time.
Consider `Nc1nc(N)c(-c2ccccc2)s1`, for which the Potency result in assay [1], in assay [2], in assay [3] and in assay [4] was “inactive” each time.
As for `Oc1c(Br)cc(Br)c2cccnc12`, the Potency entry in assay [1], in assay [2], in assay [3] and in assay [4] was “inactive” in each case.
With `CCOC(=O)O[C@]1(C(=O)OCCl)CC[C@H]2[C@@H]3CCC4=CC(=O)C=C[C@]4(C)[C@H]3[C@@H](O)C[C@@]21C`, the Potency entry in assay [1], in assay [2], in assay [3] and in assay [4] was “inactive” in each case.
Regarding `COc1cc(C(=O)OC(COCCC(C)C)CN2CCOCC2)cc(OC)c1OC` (stereo not drawn), the Potency entry in assay [1], in assay [2], in assay [3] and in assay [4] was “inactive” throughout.
Consider `c1ccc(-c2nc[nH]c2-c2ccccc2)cc1`, for which the Potency entry in assay [1], in assay [2], in assay [3] and in assay [4] was “inactive” throughout.
Regarding `NCC[C@H](O)C(=O)N[C@@H]1C[C@H](N)[C@@H](O[C@H]2O[C@H](CN)[C@@H](O)[C@H](O)[C@@H]2O)[C@H](O)[C@@H]1O[C@H]1O[C@H](CO)[C@@H](O)[C@H](N)[C@@H]1O`, the figures for the activity change, negative = inhibition in assay [1] and in assay [4] were -6.8% [at 0.757 µM] and 19.2% [at 0.757 µM], respectively. The activity change, negative = reduced viability in assay [2] is -4.3% [at 0.757 µM]. Besides, the activity change, negative = lower viability in assay [3] was -4.65% [at 0.757 µM].
Consider `O=C1OC(CN2CCOCC2)CN1/N=C/c1ccc([N+](=O)[O-])o1` (stereo not drawn), for which the Potency result in assay [1], in assay [2], in assay [3] and in assay [4] was “inactive” each time.
As to `C[C@@H]1O[C@@H](O[C@H]2CC[C@@]3(C)[C@H](CC[C@@H]4[C@H]3C[C@@H](O)[C@]3(C)[C@@H](C5=CC(=O)OC5)CC[C@]43O)C2)C[C@H](O)[C@@H]1O[C@H]1C[C@H](O)[C@H](O[C@H]2C[C@H](O)[C@@H](O)[C@@H](C)O2)[C@H](C)O1` (stereo in doubt), the Potency in assay [1] was 559 nM (active); in assay [2], 352 nM (active); in assay [3], 396 nM (active); in assay [4], 444 nM (active).
For `NC(=O)NC1NC(=O)NC1=O` (stereo not drawn), in that order: “inactive”, “inactive”, “inactive” and “inactive”.
For the compound `CC[N+](CC)(CC)CCOc1cccc(OCC[N+](CC)(CC)CC)c1OCC[N+](CC)(CC)CC`, the Potency entry in assay [1], in assay [2], in assay [3] and in assay [4] was “inactive” throughout.
Regarding `CN1CC(=O)NC1=N`, the Potency entry in assay [1], in assay [2], in assay [3] and in assay [4] was “inactive” each time.
On to `O=C(NC(Cc1cc(=O)[nH]c2ccccc12)C(=O)O)c1ccc(Cl)cc1` (stereo not drawn), for which the Potency entry in assay [1], in assay [2], in assay [3] and in assay [4] was “inactive” throughout.
Take `COC(=O)/C=C\C(=O)OC`: the Potency result in assay [1], in assay [2], in assay [3] and in assay [4] was “inactive” in each case.
As to `C[N+]1(C)CCCC(OC(=O)C(O)(c2ccccc2)c2ccccc2)C1` (stereo not drawn), the Potency entry in assay [1], in assay [2], in assay [3] and in assay [4] was “inactive” each time.
As to `Cc1cccc(C)c1NC(=O)CN(CC(=O)O)CC(=O)O`, the Potency entry in assay [1], in assay [2], in assay [3] and in assay [4] was “inactive” throughout.
In the case of `NS(=O)(=O)c1ccc(Cl)c(S(N)(=O)=O)c1`, the Potency result in assay [1], in assay [2], in assay [3] and in assay [4] was “inactive” in each case.
On to `Cc1cc2c(cc1S(N)(=O)=O)S(=O)(=O)CCC2`, for which the Potency entry in assay [1], in assay [2], in assay [3] and in assay [4] was “inactive” each time.
With `CC[C@H](C)C(=O)O[C@H]1C[C@H](O)C=C2C=C[C@H](C)[C@H](CC[C@@H](O)C[C@@H](O)CC(=O)O)[C@H]21`, the Potency result in assay [1], in assay [2], in assay [3] and in assay [4] was “inactive” throughout.
For the compound `O=C1c2c(O)cccc2Cc2cccc(O)c21`, the Potency result in assay [1], in assay [2], in assay [3] and in assay [4] was “inactive” each time.
On to `OC[C@H]1O[C@@H](Oc2ccc(O)cc2)[C@H](O)[C@@H](O)[C@@H]1O`, for which the Potency entry in assay [1], in assay [2], in assay [3] and in assay [4] was “inactive” each time.
Turning to `Cc1cccc(C(=O)O)c1O`, the Potency result in assay [1], in assay [2], in assay [3] and in assay [4] was “inactive” throughout.
Take `OCCOCCN1CCN(C2=Nc3ccccc3Sc3ccccc32)CC1`: the Potency entry in assay [1], in assay [2], in assay [3] and in assay [4] was “inactive” throughout.
Consider `N=C(N)N`, for which the Potency result in assay [1], in assay [2], in assay [3] and in assay [4] was “inactive” in each case.
